SMILES strings stand for the structures. Unmarked numbers belong to inactive results. For part of these data: Entries with a potency or affinity are not part of this list. Activity calls are given as the source filed them. Unless noted, the rule behind the calls is not given here.

From PubChem BioAssay come the findings set out here.

Assay [1] in a line: antimalarial activity against Dd2 strain (AID 2302;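 active = growth inhibition above 50% at the single 2 µM test dose, taken to imply half-maximal potency below 2 µM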;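 note: 0% = DMSO untreated growth and 100% = chloroquine plus artemisinin killed control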). Particulars: P. falciparum Dd2 in RBCs, LDH growth readout, 72 h; at 2 µM; active compounds read high.
The nature of assay [2]: human hepatoma cell viability loss – ATP luminescence, cytotoxicity control for P. falciparum antimalarial project, primary screen (AID 2303;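 active = inhibition above 50%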;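 note: 0% = DMSO wells and 100% = digitonin-killed cells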). Particulars: HepG2 viability, 24-48 h, at 10 µM, active compounds read high.
Assay [3] concerns the target L-lactate dehydrogenase (Plasmodium falciparum (isolate CDC / Honduras)) (UniProt Q27743). The assay is described as follows: PfLDH activity inhibition – cell lysate, 3D7 strain, counter-screen for P. falciparum growth inhibition project (AID 2304).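 Note: 0% = vehicle and 100% = reference inhibitor.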 To be noted: P. falciparum 3D7 crude extract, LDH APAD/NBT absorbance; at 2 µM; active compounds read high. For orientation: The purpose of a counterscreen is to sort out artefacts and off-target activity.

A short description of assay [4]: inhibition of 3D7 malaria parasite growth – strain 3D7 (AID 2306).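 Note: 0% = DMSO wells and 100% = chloroquine plus artemisinin control wells.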 Particulars: P. falciparum 3D7 erythrocytic growth, LDH absorbance, 72 h; at 2 µM; active compounds read high.
Assay [5] addresses Calcium-dependent protein kinase 1 (Plasmodium falciparum (isolate 3D7)) (UniProt P62344). As to the kind of experiment: PfCDPK1 kinase inhibitors, biochemical, TCAMS library (AID 1159585; cut-off not given, nearly all actives have IC50 up to about 0.98 µM;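 note: inhibitors leave more ATP so luminescence rises with inhibition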). Particulars: recombinant PfCDPK1, Kinase-Glo ATP depletion luminescence. On the technique in general: Kinase-Glo measures the ATP left after a reaction by luminescence.
In assay [6] the target is Plasmodium falciparum protein kinase 6 (PK6, PF3D7_1337100) (UniProt Q8IDW1). As to the kind of experiment: PfPK6 kinase inhibitors, biochemical, TCAMS library (AID 1159586). Particulars: recombinant PfPK6, Kinase-Glo ATP depletion luminescence.
The target of assay [7] is Protein kinase 7 (PK7), Plasmodium falciparum 3D7 (PF3D7_0213400) (UniProt Q7YTF7). The assay is described as follows: inhibition of Plasmodium PK7 catalytic activity – biochemical, TCAMS antimalarial set, Kinase-Glo luminescence (AID 1159587). To be noted: recombinant PfPK7, Kinase-Glo ATP depletion luminescence.
For assay [8], the target named is Calcium-dependent protein kinase 4 (Plasmodium falciparum (isolate 3D7)) (UniProt Q8IBS5). The assay is described as follows: PfCDPK4 kinase inhibitors, biochemical, TCAMS library (AID 1159588; cut-off not given, nearly all actives have IC50 up to about 0.91 µM). Particulars: recombinant PfCDPK4, Kinase-Glo ATP depletion luminescence.
Chain of Calcium-dependent protein kinase 4 (Plasmodium falciparum (isolate 3D7)) (Q8IBS5 whole entry, looked up): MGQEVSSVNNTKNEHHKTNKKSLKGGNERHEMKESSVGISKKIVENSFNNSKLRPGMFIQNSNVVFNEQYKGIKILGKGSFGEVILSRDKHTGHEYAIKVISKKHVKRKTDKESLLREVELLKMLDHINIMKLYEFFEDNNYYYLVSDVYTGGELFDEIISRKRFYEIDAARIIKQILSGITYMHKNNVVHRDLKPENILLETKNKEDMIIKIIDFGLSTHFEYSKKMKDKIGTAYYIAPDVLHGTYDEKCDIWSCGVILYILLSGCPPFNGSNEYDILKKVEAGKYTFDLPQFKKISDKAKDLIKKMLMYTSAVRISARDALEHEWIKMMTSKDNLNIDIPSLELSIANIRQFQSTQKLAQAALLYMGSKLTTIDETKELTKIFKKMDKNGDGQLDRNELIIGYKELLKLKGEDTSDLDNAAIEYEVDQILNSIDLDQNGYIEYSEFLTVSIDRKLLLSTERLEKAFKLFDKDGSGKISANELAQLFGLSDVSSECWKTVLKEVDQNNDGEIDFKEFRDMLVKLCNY

Chain of Protein kinase 7 (PK7), Plasmodium falciparum 3D7 (PF3D7_0213400) (Q7YTF7 1-343): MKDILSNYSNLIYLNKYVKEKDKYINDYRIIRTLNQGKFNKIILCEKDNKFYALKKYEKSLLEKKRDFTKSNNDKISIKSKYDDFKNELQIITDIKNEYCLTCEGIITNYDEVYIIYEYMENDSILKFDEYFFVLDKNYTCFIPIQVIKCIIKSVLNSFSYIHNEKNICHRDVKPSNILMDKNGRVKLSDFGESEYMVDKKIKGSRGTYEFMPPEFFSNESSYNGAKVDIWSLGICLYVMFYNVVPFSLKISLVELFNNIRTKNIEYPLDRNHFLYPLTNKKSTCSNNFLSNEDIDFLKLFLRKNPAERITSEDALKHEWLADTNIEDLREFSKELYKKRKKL
Chain of Calcium-dependent protein kinase 1 (Plasmodium falciparum (isolate 3D7)) (P62344 whole entry, looked up): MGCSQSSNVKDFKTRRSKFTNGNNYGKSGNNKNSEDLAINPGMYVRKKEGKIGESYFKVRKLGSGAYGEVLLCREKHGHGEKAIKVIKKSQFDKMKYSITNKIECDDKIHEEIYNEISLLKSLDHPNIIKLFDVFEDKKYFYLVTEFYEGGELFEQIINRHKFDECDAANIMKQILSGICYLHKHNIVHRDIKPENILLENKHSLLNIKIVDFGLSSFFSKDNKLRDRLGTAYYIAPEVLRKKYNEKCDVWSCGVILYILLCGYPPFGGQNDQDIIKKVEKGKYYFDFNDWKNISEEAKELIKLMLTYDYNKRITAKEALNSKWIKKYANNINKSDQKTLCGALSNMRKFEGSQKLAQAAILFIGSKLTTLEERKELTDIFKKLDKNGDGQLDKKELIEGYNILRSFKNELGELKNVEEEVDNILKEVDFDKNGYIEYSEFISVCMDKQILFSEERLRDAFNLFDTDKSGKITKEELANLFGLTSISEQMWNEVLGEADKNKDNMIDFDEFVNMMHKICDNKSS
Chain of Plasmodium falciparum protein kinase 6 (PK6, PF3D7_1337100) (Q8IDW1 1-305): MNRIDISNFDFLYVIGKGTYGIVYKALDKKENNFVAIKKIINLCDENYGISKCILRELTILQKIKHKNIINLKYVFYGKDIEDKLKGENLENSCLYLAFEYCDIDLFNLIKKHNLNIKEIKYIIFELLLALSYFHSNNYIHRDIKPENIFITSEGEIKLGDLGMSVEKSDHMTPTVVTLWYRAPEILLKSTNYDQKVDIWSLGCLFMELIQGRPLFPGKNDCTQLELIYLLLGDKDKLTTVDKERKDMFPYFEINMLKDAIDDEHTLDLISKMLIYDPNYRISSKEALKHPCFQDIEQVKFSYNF
Chain of L-lactate dehydrogenase (Plasmodium falciparum (isolate CDC / Honduras)) (Q27743 whole entry, looked up): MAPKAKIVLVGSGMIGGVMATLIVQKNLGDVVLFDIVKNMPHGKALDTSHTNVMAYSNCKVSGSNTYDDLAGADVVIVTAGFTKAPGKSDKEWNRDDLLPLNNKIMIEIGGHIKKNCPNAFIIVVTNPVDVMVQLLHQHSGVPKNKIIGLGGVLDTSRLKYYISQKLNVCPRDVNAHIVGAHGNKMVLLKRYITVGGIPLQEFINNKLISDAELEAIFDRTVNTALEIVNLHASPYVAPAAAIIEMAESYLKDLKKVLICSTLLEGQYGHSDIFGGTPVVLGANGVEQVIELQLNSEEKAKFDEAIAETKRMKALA

Consider `CCc1c(CCNCC/C=C/CCNCCc2ccc(OC)c(OC)c2CC)ccc(OC)c1OC`, for which the results for the growth inhibition in assay [1] and in assay [4] were 7% and 100% (active), respectively. Also, the inhibition (commonly the change of the read-out against control, counted positive when it falls) in assay [2] was 41%; in assay [3], 3%. Besides, the result in assay [5], in assay [6], in assay [7] and in assay [8] was inactive.

For the compound `CCNc1cc(C(=O)N[C@@H](Cc2cccc(Cl)c2)[C@H](O)CNC(C)CCCC(C)C)cc(N2CCCCS2(=O)=O)c1` (some centres undefined), the growth inhibition in assay [1] was 78% (active); in assay [4], 98% (active). Further, the inhibition in assay [2] was 7%; in assay [3], -1%. Also, the result in assay [5], in assay [6], in assay [7] and in assay [8] was inactive.

As to `O=C(CSc1nc(-c2ccccc2Cl)ns1)Nc1cccc(F)c1`, the growth inhibition was 81% (active) in assay [1] and 93% (active) in assay [4]. Further, the results for the inhibition in assay [2] and in assay [3] were -5% and -1%, respectively. Moreover, the result in assay [5], in assay [6], in assay [7] and in assay [8] was inactive.

`NC(=O)c1ccccc1Nc1nc(Nc2ccc(N3CCOCC3)cc2)ncc1[N+](=O)[O-]`: the growth inhibition in assay [1] is 96% (active); in assay [4], 98% (active). For the same compound, the inhibition in assay [2] was 53% (active); in assay [3], 1%. Also, the result in assay [5], in assay [6], in assay [7] and in assay [8] was inactive.

Turning to `COc1ccc2nccc([C@@H](O)CN3CCC(NCc4cnc5snnc5c4)C(F)C3)c2c1` (some centres undefined), the growth inhibition is 88% (active) in assay [1] and 83% (active) in assay [4]. The inhibition is 13% in assay [2] and 2% in assay [3]. Besides, the outcome in assay [5], in assay [6], in assay [7] and in assay [8] was inactive.

Consider `COc1ccc(CN2CCCN(Cc3cccc(NC(=O)c4ccc5ccccc5c4)c3)CC2)cc1`, for which the figures for the growth inhibition in assay [1] and in assay [4] were 11% and 93% (active), respectively. Further, the figures for the inhibition in assay [2] and in assay [3] were 27% and -5%, respectively. The result in assay [5], in assay [6], in assay [7] and in assay [8] was inactive.

Take `Nc1nc(N)c2c(ccc3c2ncn3Cc2ccccc2)n1`: the growth inhibition in assay [1] and in assay [4] was 96% (active) each time. Further, the figures for the inhibition in assay [2] and in assay [3] were 71% (active) and 4%, respectively. Further, the outcome in assay [5], in assay [6], in assay [7] and in assay [8] was inactive.

Regarding `Oc1ccc(-c2ccccc2)cc1CNC1CCCCC1`, the figures for the growth inhibition in assay [1] and in assay [4] were 100% (active) and 95% (active), respectively. In addition, the inhibition in assay [2] is 24%; in assay [3], -3%. Also, the result in assay [5], in assay [6], in assay [7] and in assay [8] was inactive.

In the case of `CC(C)(C)NCCN(Cc1ccc(-c2ccc(C(F)(F)F)cc2)cc1)C(=O)Cn1c(CCc2cccc(F)c2F)nc(=O)c2c1CCC2`, the values for the growth inhibition in assay [1] and in assay [4] were 48% and 95% (active), respectively. In addition, the inhibition in assay [2] and in assay [3] was 6% throughout. Also, the result in assay [5], in assay [6], in assay [7] and in assay [8] was inactive.

Regarding `Nc1nccc2ccc(OC3CCCCC3)cc12`, the growth inhibition in assay [1] is 41%; in assay [4], 98% (active). Besides, the inhibition in assay [2] was 24%; in assay [3] it was -4%. The result in assay [5], in assay [6], in assay [7] and in assay [8] was inactive.

Take `O=C(Nc1ccc(-c2nc3ccccc3[nH]2)cc1)c1ccc(N2CCCC2)c([N+](=O)[O-])c1`: the growth inhibition is 95% (active) in assay [1] and 100% (active) in assay [4]. Also, the inhibition is 43% in assay [2] and -1% in assay [3]. Further, the result in assay [5], in assay [6], in assay [7] and in assay [8] was inactive.

For `CCCCN1CC[C@@H](CCC(O)c2cc(OCCC)nc3ccc(OC)cc23)[C@@H](CC)C1` (some centres undefined), the growth inhibition is 99% (active) in assay [1] and 100% (active) in assay [4]. Moreover, the inhibition is 23% in assay [2] and -4% in assay [3]. Moreover, the outcome in assay [5], in assay [6], in assay [7] and in assay [8] was inactive.

On to `Cc1ccccc1Cc1cccc(/N=C(\N)Nc2ccc(Cl)cc2)n1`, for which the figures for the growth inhibition in assay [1] and in assay [4] were 56% (active) and 91% (active), respectively. The inhibition in assay [2] was 48%; in assay [3] it was -7%. In addition, the outcome in assay [5], in assay [6], in assay [7] and in assay [8] was inactive.

For the compound `Cc1ccccc1N1CCN(c2ccc(C(=O)NC(C)C)cn2)CC1`, the values for the growth inhibition in assay [1] and in assay [4] were 91% (active) and 89% (active), respectively. In addition, the inhibition in assay [2] is 13%; in assay [3] it was -2%. Moreover, the result in assay [5], in assay [6], in assay [7] and in assay [8] was inactive.

`Cc1cccc2[nH]c(-c3cccc(-c4ccc(NC(=O)Nc5ccc(Cl)c(Cl)c5)cc4)c3)nc12`: the growth inhibition in assay [1] is 83% (active); in assay [4], 102% (active). Further, the values for the inhibition in assay [2] and in assay [3] were 53% (active) and 7%, respectively. Besides, the outcome in assay [5], in assay [6], in assay [7] and in assay [8] was inactive.

Turning to `CN1CCC(N2CCN(Cc3ccc(-c4cccc(-c5nc6ccc(F)cc6[nH]5)c4)cc3)CC2)CC1`, the growth inhibition in assay [1] was 99% (active); in assay [4] it was 101% (active). The inhibition in assay [2] was 67% (active); in assay [3], -1%. The outcome in assay [5], in assay [6], in assay [7] and in assay [8] was inactive.

Turning to `O=C(NCc1ccc(F)cc1)c1ccc(N2CCN(c3ccncc3)CC2)cn1`, the growth inhibition in assay [1] is 81% (active); in assay [4], 98% (active). In addition, the inhibition is 7% in assay [2] and -2% in assay [3]. Besides, the result in assay [5], in assay [6], in assay [7] and in assay [8] was inactive.

As to `COc1ccc2nc(C)cc(Nc3ccc(N4CCN(C)CC4)cc3)c2c1`, the growth inhibition in assay [1] is 3%; in assay [4] it was 101% (active). The inhibition is 1% in assay [2] and -1% in assay [3]. Besides, the result in assay [5], in assay [6], in assay [7] and in assay [8] was inactive.
